PubChem BioAssay (EPA / NIEHS)
Inconclusive results are not listed. The source made the active and inactive calls. Rule for the calls, unless noted: active = hit-call score of the fitted dose curve at least 0.9, where 1 is the maximum; inactive = score below 0.9.

Assays:
[1] = target: Retinoic acid receptor RXR-alpha (Homo sapiens) (UniProt P19793); experiment: ATG_RXRa_TRANS: Attagene TRANS-FACTORIAL HepG2 Assay for human Retinoid X Receptor alpha (RXRa) (AID 2283012; active = hit-call score of the fitted dose curve at least 0.9, where 1 is the maximum)
Procedure, shortened: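 Transient transfection of human HepG2 with multiple GAL4-UAS reporter constructs; 24 h compound exposure; total RNA isolated, reverse-transcribed, PCR-amplified, 6-FAM labelled, HpaI-cut, resolved by capillary electrophoresis. Positive-direction fit versus DMSO.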

[2] = target: human Retinoid X Receptor beta (RXRb), RXRB (gene 6257) (UniProt P28702); experiment: ATG_RXRb_TRANS: Attagene TRANS-FACTORIAL HepG2 Assay for human Retinoid X Receptor beta (RXRb) (AID 2283013; active = hit-call score of the fitted dose curve at least 0.9, where 1 is the maximum)
Procedure, shortened: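 Transfect HepG2 with GAL4-UAS multi-reporter constructs (chimeric NR-Gal4, TRANS format); dose compound 24 h; isolate RNA, RT-PCR, FAM primer extension, HpaI digest; quantify by capillary electrophoresis; positive direction vs DMSO.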

[3] = read-out: E-selectin (Homo sapiens) (UniProt P16581); experiment: BSK_3C_Eselectin: BioMAP Diversity Plus: 3C Assay for Eselectin Biomarker Activity (AID 2283015); conditions: primary human endothelial cells (HUVEC); actives raise or lower the signal;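 note: cell surface E-selectin protein quantified by ELISA 24 h after dosing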
Procedure, shortened: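 HUVEC, 3C stimulation; compound exposure 24 h; E-selectin by ELISA; gain- or loss-of-signal fitted bidirectionally vs DMSO baseline.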

[4] = read-out: Interleukin-1 alpha (IL1a), IL1A (gene 3552); experiment: BSK_BE3C_IL1a: BioMAP Diversity Plus: BE3C Assay for Interleukin-1 alpha (IL1a) Biomarker Activity (AID 2283016); conditions: primary human bronchial epithelial cells; actives raise or lower the signal
Procedure, shortened: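 BE3C primary human bronchial epithelium; cpd 24 h; IL-1a by ELISA; bidirectional fit vs DMSO; parallel SRB (0.1% SRB, 10% TCA fix, 560 nm) for cytotoxicity.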

[5] = read-out: Monocyte Chemoattractant Protein-1 (MCP1), CCL2 (gene 6347); experiment: BSK_3C_MCP1: BioMAP Diversity Plus: 3C Assay for Monocyte Chemoattractant Protein-1 (MCP1) Biomarker Activity (AID 2283017); conditions: primary human endothelial cells (HUVEC); actives raise or lower the signal
Procedure, shortened: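 HUVEC, 3C system; 24 h chemical exposure; MCP-1 by ELISA; bidirectional curve fit vs DMSO baseline.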

[6] = read-out: Monocyte Chemoattractant Protein-1 (MCP1), CCL2 (gene 6347); experiment: BSK_4H_MCP1: BioMAP Diversity Plus: 4H Assay for Monocyte Chemoattractant Protein-1 (MCP1) Biomarker Activity (AID 2283018); conditions: primary human endothelial cells (HUVEC); actives raise or lower the signal
Procedure, shortened: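 ELISA read-out of MCP-1 from human vascular endothelial primary cells taken at 24 hours after compound exposure. Activity was fitted in both directions relative to DMSO, which served as negative control.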

[7] = read-out: Human Leukocyte Antigen - DR isotype (HLADR), HLA-DRA (gene 3122); experiment: BSK_3C_HLADR: BioMAP Diversity Plus: 3C Assay for Human Leukocyte Antigen - DR isotype (HLADR) Biomarker Activity (AID 2283019); conditions: primary human endothelial cells (HUVEC); actives raise or lower the signal
Procedure, shortened: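 HUVEC, 3C stimulation, 24 h post-dose; HLA-DR by ELISA; bidirectional curve fit vs DMSO baseline; gain or loss of signal scored.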

[8] = read-out: Interleukin-8 (IL8), CXCL8 (gene 3576); experiment: BSK_3C_IL8: BioMAP Diversity Plus: 3C Assay for Interleukin-8 (IL8) Biomarker Activity (AID 2283020); conditions: primary human endothelial cells (HUVEC); actives raise or lower the signal
Procedure, shortened: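 ELISA read-out of IL-8 from human umbilical vein endothelium, measured 24 h after chemical dosing. Activity is expressed relative to DMSO negative control, with both increases and decreases fitted.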

[9] = read-out: Monokine induced gamma interferon (MIG), CXCL9 (gene 4283); experiment: BSK_3C_MIG: BioMAP Diversity Plus: 3C Assay for Monokine induced gamma interferon (MIG) Biomarker Activity (AID 2283021); conditions: primary human endothelial cells (HUVEC); actives raise or lower the signal
Procedure, shortened: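 Read-out is ELISA detection of MIG on human umbilical vein endothelial cells, taken 24 h after dosing. Gain or loss of signal was scored relative to DMSO controls using bidirectional curve fitting.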

[10] = target: human Vitamin D Receptor (VDR), VDR (gene 7421) (UniProt P11473); experiment: ATG_VDR_TRANS: Attagene TRANS-FACTORIAL HepG2 Assay for human Vitamin D Receptor (VDR) (AID 2283022; active = hit-call score of the fitted dose curve at least 0.9, where 1 is the maximum)
Procedure, shortened: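 RT-PCR/capillary electrophoresis read-out of reporter mRNA induction in transiently transfected HepG2; 24 h dosing; chimeric NR-Gal4 (TRANS format); gain-of-signal fit against DMSO baseline.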

[11] = BSK_3C_SRB: Viability Assessment in the BioMAP Diversity Plus: 3C Assay (AID 2283023); conditions: primary human endothelial cells (HUVEC);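 note: fitted both ways against DMSO so a hit may be signal rise or drop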
Procedure, shortened: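 HUVEC, 24 h post-dose; 10% TCA fix, 0.1% SRB stain, A560 nm. Bidirectional curve fit vs DMSO negative control.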

[12] = read-out: Matrix Metallopeptidase 1 (MMP1), MMP1 (gene 4312); experiment: BSK_BE3C_MMP1: BioMAP Diversity Plus: BE3C Assay for Matrix Metallopeptidase 1 (MMP1) Biomarker Activity (AID 2283024); conditions: primary human bronchial epithelial cells; actives raise or lower the signal
Procedure, shortened: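 Human bronchial epithelial cells (BE3C system) exposed to compound for 24 h; MMP1 then quantified by ELISA. Activity was fitted in both directions relative to DMSO.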

[13] = BSK_3C_Vis: BioMAP Diversity Plus: 3C Assay for Morphology Visualization (AID 2283025); conditions: primary human endothelial cells (HUVEC);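 note: fitted both ways so gain or loss versus DMSO counts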;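 for AC50: light microscopy image of cell morphology used as background control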
Procedure, shortened: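 Chemicals were added to primary human umbilical vein endothelium, cells were incubated 24 h, and morphology was then visualized by light microscopy. Gain or loss of signal was fitted bidirectionally relative to DMSO.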

[14] = read-out: Pselectin, SELP (gene 6403); experiment: BSK_4H_Pselectin: BioMAP Diversity Plus: 4H Assay for Pselectin Biomarker Activity (AID 2283026); conditions: primary human endothelial cells (HUVEC); actives raise or lower the signal
Procedure, shortened: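 ELISA read-out of P-selectin on human umbilical vein endothelium after 24 h of dosing. Values derive from bidirectional fitting relative to DMSO. Parallel SRB protein staining flagged overt cytotoxicity.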

[15] = BSK_4H_SRB: Viability Assessment in the BioMAP Diversity Plus: 4H Assay (AID 2283027); conditions: primary human endothelial cells (HUVEC);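 note: cells exposed to compound for 24 h before staining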
Procedure, shortened: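 Absorbance at 560 nm of SRB-stained total protein served as the viability read-out in confluent primary human umbilical vein endothelium 24 h after chemical treatment. Curves were fitted bidirectionally against DMSO as negative control.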

[16] = BSK_BE3C_SRB: Viability Assessment in the BioMAP Diversity Plus: BE3C Assay (AID 2283028); conditions: primary human bronchial epithelial cells;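 for AC50: fitted both ways so AC50 may mark signal gain or loss versus DMSO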
Procedure, shortened: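 Primary human bronchial epithelium; chemical dosing, 24 h; 10% TCA fix, 0.1% SRB stain, A560; bidirectional fit vs DMSO baseline.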

[17] = read-out: Urokinase-type plasminogen activator receptor (uPAR), PLAUR (gene 5329); experiment: BSK_4H_uPAR: BioMAP Diversity Plus: 4H Assay for Urokinase-type plasminogen activator receptor (uPAR) Biomarker Activity (AID 2283030); conditions: primary human endothelial cells (HUVEC); actives raise or lower the signal
Procedure, shortened: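 HUVEC, 24 h post-dose; uPAR by ELISA; bidirectional fit vs DMSO baseline.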

[18] = read-out: Thrombomodulin, THBD (gene 7056); experiment: BSK_3C_Thrombomodulin: BioMAP Diversity Plus: 3C Assay for Thrombomodulin Biomarker Activity (AID 2283029); conditions: primary human endothelial cells (HUVEC); actives raise or lower the signal
Procedure, shortened: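 Read-out is ELISA of thrombomodulin on human umbilical vein endothelium 24 h after chemical dosing. Gain or loss of signal is scored relative to DMSO. Overt cytotoxicity is checked in parallel cultures by sulforhodamine B staining.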

[19] = read-out: Vascular endothelial growth factor receptor 2 (Homo sapiens) (UniProt P35968); experiment: BSK_4H_VEGFRII: BioMAP Diversity Plus: 4H Assay for Vascular endothelial growth factor receptor 2 (VEGFR2) Biomarker Activity (AID 2283031); conditions: primary human endothelial cells (HUVEC); actives raise or lower the signal
Procedure, shortened: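 HUVEC (human primary), 4H system; 24 h post-dose; VEGFRII by ELISA; bidirectional curve fit vs DMSO baseline; gain or loss of signal scored.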

[20] = target: human Thyroid Receptor alpha (THRa1), THRA (gene 7067) (UniProt P10827); experiment: ATG_THRa1_TRANS: Attagene TRANS-FACTORIAL HepG2 Assay for human Thyroid Receptor alpha (THRa1) (AID 2283014; active = hit-call score of the fitted dose curve at least 0.9, where 1 is the maximum)
Procedure, shortened: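 Transient HepG2 transfection, NR-Gal4 chimera driving GAL4-UAS reporters; 24 h compound exposure; total RNA, oligo(dT) RT, PCR, fluorescent primer extension, capillary electrophoresis. Upward direction vs DMSO control.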

Measured: AC50

Chain of Retinoic acid receptor RXR-alpha (Homo sapiens) (P19793 whole entry, looked up, the tested form may be a part): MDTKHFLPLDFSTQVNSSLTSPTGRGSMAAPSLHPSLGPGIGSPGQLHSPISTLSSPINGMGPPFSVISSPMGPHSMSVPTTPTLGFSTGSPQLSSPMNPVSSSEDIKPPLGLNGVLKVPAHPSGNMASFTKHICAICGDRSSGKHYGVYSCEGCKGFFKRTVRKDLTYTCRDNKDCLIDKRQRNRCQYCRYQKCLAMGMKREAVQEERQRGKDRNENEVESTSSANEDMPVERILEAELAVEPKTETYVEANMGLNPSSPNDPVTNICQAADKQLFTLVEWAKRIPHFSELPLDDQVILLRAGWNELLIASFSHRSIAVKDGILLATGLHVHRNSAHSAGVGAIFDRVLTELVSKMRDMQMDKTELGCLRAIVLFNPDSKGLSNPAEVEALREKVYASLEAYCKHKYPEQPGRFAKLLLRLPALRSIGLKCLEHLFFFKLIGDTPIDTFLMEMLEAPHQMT
Chain of human Thyroid Receptor alpha (THRa1), THRA (gene 7067) (P10827 whole entry, looked up, the tested form may be a part): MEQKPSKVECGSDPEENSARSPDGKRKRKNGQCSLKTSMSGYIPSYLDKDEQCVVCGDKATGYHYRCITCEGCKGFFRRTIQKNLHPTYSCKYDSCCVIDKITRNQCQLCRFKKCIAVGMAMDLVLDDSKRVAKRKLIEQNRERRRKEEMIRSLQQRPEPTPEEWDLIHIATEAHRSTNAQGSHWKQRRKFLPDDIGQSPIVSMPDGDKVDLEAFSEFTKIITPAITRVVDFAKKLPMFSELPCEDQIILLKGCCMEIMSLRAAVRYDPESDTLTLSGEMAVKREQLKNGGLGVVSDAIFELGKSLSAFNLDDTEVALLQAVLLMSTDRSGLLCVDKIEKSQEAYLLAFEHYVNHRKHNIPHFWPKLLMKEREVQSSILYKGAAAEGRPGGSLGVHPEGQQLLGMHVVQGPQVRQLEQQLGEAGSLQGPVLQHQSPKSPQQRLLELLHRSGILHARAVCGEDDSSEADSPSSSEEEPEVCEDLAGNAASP
Chain of E-selectin (Homo sapiens) (P16581 whole entry, looked up): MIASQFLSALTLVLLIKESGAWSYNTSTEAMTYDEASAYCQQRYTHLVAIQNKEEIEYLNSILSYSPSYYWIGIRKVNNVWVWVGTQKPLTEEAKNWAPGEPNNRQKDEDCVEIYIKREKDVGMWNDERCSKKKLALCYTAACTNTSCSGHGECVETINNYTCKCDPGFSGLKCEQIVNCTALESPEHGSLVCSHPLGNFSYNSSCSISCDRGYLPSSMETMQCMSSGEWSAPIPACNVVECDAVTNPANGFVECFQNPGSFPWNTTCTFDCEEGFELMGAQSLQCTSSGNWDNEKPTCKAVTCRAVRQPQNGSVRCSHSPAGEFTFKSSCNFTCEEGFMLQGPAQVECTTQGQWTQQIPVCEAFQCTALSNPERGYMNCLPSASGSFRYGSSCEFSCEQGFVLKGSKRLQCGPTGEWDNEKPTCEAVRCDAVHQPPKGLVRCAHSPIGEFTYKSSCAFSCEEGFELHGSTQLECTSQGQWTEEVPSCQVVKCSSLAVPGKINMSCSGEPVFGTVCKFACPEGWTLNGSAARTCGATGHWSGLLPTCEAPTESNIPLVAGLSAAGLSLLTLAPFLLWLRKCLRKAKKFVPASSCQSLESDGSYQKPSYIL
Chain of human Retinoid X Receptor beta (RXRb), RXRB (gene 6257) (P28702 whole entry, looked up, the tested form may be a part): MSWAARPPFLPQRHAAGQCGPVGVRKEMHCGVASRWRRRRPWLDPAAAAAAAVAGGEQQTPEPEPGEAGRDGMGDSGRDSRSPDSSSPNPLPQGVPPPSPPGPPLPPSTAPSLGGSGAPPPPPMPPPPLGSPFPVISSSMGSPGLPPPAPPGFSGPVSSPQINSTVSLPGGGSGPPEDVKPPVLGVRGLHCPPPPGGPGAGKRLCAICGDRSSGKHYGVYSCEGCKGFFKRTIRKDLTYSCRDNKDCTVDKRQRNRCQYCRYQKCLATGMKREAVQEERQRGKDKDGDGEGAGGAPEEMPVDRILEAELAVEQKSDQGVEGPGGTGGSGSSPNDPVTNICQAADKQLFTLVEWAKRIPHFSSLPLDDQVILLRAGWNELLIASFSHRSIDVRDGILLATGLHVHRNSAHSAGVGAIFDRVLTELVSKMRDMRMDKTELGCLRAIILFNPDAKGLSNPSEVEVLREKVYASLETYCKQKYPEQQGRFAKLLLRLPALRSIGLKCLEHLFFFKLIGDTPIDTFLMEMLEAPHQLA
Chain of human Vitamin D Receptor (VDR), VDR (gene 7421) (P11473 whole entry, looked up, the tested form may be a part): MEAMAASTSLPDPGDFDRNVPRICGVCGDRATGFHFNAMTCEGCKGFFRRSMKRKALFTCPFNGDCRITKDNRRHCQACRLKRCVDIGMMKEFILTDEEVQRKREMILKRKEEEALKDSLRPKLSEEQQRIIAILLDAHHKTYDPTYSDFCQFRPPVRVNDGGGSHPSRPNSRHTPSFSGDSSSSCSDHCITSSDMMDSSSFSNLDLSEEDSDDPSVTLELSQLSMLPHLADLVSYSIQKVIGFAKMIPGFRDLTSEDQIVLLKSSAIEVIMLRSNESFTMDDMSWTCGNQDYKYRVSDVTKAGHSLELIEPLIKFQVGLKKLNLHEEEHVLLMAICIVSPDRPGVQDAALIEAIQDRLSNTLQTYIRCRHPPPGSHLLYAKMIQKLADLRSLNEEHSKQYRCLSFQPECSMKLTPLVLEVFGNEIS

CC(C)OC(=O)C(C)(C)Oc1ccc(C(=O)c2ccc(Cl)cc2)cc1
active: [2] 26.9 µM | [5] 30.2 µM | [6] 25.3 µM | [7] 14.2 µM | [8] 14.1 µM | [11] 14.8 µM | [12] 13.3 µM | [13] 39 µM | [14] 32.8 µM
inactive: [1] | [3] | [4] | [9] | [10] | [15] | [16] | [17]

CCc1cc(C2=C(C(=O)O)N(c3ccccc3C(F)(F)F)S(=O)(=O)c3ccccc32)cc2c1OCO2
active: [7] 24.8 µM | [12] 10.8 µM | [18] 10.2 µM
inactive: [1] | [3] | [4] | [5] | [6] | [8] | [9] | [10] | [11] | [13] | [14] | [16] | [17] | [19]

CCCCCCCCCCCCCCOS(=O)(=O)O
inactive: [1] | [2] | [3] | [5] | [6] | [7] | [8] | [9] | [11] | [13] | [14] | [17] | [19]
active: [4] 28.1 µM | [12] 31.8 µM | [16] 21.2 µM | [18] 33.8 µM

COC(=O)CCCC(=O)OC
inactive: [1] | [3] | [4] | [5] | [6] | [7] | [8] | [9] | [10] | [11] | [12] | [13] | [14] | [16] | [18] | [17] | [19]

O=C1OC(c2ccc(O)cc2)(c2ccc(O)cc2)c2ccccc21
inactive: [1] | [20] | [3] | [8] | [9] | [16] | [18] | [19]
active: [4] 34.8 µM | [5] 14.1 µM | [6] 20 µM | [7] 31.1 µM | [11] 28.6 µM | [12] 3.97 µM | [13] 37.5 µM | [14] 30.2 µM | [17] 14.3 µM

CSc1ccc(Oc2ccc(S(N)(=O)=O)cc2CN(C)C)cc1C
active: [13] 39 µM | [17] 12.2 µM
inactive: [1] | [3] | [4] | [5] | [6] | [7] | [8] | [9] | [10] | [11] | [12] | [14] | [16] | [18] | [19]

NC=O
inactive: [2] | [20] | [3] | [4] | [5] | [6] | [7] | [8] | [9] | [10] | [11] | [12] | [13] | [14] | [15] | [16] | [18] | [17] | [19]

Cn1cnc2c1c(=O)[nH]c(=O)n2C
inactive: [1] | [3] | [4] | [5] | [6] | [7] | [8] | [9] | [11] | [12] | [13] | [14] | [15] | [16] | [18] | [17] | [19]

CC(C)c1cccc(C(C)C)c1
active: [2] 100 µM
inactive: [1] | [3] | [4] | [5] | [6] | [7] | [8] | [9] | [11] | [12] | [13] | [14] | [15] | [16] | [18] | [17] | [19]

NC1CCCCC1
inactive: [2] | [20] | [3] | [4] | [5] | [6] | [7] | [8] | [9] | [10] | [11] | [12] | [13] | [14] | [15] | [16] | [18] | [17] | [19]

CCCC[C@H]1CN(CC2CCOCC2)C(=O)OC12CCN(C1(C)CCN(C(=O)c3c(C)ncnc3C)CC1)CC2
inactive: [1] | [2] | [3] | [4] | [5] | [6] | [7] | [8] | [9] | [11] | [12] | [13] | [14] | [16] | [18] | [17] | [19]

NC(=Nc1ccccc1)Nc1ccccc1
inactive: [1] | [2] | [3] | [4] | [5] | [6] | [7] | [8] | [9] | [11] | [12] | [13] | [16] | [18] | [17] | [19]

N[C@@H](Cc1c[nH]c2ccccc12)C(=O)O
inactive: [2] | [20] | [3] | [4] | [5] | [6] | [7] | [8] | [9] | [11] | [12] | [13] | [14] | [15] | [16] | [18] | [17] | [19]

CC(=O)CC(c1ccccc1)c1c(O)c2ccccc2oc1=O (stereo unspecified)
inactive: [1] | [3] | [4] | [5] | [6] | [7] | [8] | [9] | [10] | [11] | [12] | [13] | [14] | [16] | [18] | [17] | [19]

CC(=O)OC1CC(C)OC(C)O1 (stereo unspecified)
inactive: [1] | [2] | [3] | [4] | [5] | [6] | [7] | [8] | [9] | [11] | [12] | [13] | [14] | [15] | [16] | [18] | [17] | [19]
